# Compound activity as filed in PubChem BioAssay.
# Most compounds without a hit are left out; they make up all but 0.4% or so of the library.
# TRPML1 agonist: qHTS for Agonists of the Human Mucolipin Transient Receptor Potential 1 (TRPML1); Mucolipin-1 (Homo sapiens), Q9GZU1; TRPML1-expressing cells, Ca2+ dye fluorescence, FDSS; activation, % (no concentration beside the values); 0.12% of 410,000 active; AID 624414, 2012; in the data active means activation above about 50%; inconclusive means mostly about 30% to 49%; further: 0% is about no effect
# Target sequence (Q9GZU1 whole entry, looked up): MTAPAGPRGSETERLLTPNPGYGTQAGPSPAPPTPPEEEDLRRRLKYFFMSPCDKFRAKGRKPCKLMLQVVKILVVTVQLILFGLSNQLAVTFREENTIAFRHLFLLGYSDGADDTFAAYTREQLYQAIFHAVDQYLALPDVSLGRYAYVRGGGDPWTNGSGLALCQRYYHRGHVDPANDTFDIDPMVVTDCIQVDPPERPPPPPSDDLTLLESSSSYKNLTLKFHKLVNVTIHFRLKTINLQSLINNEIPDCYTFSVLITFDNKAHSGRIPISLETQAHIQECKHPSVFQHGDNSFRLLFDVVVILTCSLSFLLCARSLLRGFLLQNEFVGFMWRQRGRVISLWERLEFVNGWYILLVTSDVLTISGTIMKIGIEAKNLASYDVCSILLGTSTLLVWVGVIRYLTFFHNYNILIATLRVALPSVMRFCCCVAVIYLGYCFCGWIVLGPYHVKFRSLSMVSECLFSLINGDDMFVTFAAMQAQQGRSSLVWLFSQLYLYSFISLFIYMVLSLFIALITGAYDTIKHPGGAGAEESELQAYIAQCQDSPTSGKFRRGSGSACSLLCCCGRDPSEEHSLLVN
#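 Cells: TRPML1-DL, 1X Tet inducer, ~16 h at 37 degrees C/5% CO2. Dye: ABD Ca8 no-wash + quencher, 45-90 min RT. Read: 10 s baseline, compound add, 110 s agonist phase; 54-4 EC80 (4uM final), 110 s antagonist phase.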
# TRPML1 blocker: qHTS for Inhibitors of the Human Mucolipin Transient Receptor Potential 1 (TRPML1). Mucolipin-1 (Homo sapiens), Q9GZU1. 0.02% of 390,000 active. TRPML1-inducible cells, Ca2+ dye fluorescence, FDSS; hits give low values; inhibition of EC80 agonist-evoked calcium signal. activity change, negative = inhibition, % (test concentration not listed); in the data active means activity change below about -50%; inconclusive means between about -30% and that limit;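 further: stimulus is agonist 54-4 at its EC80 concentration; on the % scale 0 is the no-effect control and ±100 the full control effect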
#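 Calcium fluorescence in TRPML1-DL cells induced overnight with Tet: a 110 s read after compound pin addition, then a 110 s antagonist read after challenge with 54-4 at 4 uM final (EC80).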
# USP1 inh: Inhibitors of USP1/UAF1: Primary Screen; Ubiquitin carboxyl-terminal hydrolase 1 (Homo sapiens), O94782; recombinant USP1/UAF1, Ub-Rhodamine cleavage fluorescence; Potency, µM (titrated, usually from 57.1 µM), inactives show at the top dose activity change, negative = inhibition, hits mostly inhibitors; 0.23% of 390,000 active; AID 743255, 2014; active means well fitted inhibition curve with a large enough effect; inconclusive means small, poorly fitted or top-dose-only effect; inactive means no such curve, though single readings can be large or run the other way; further: potency means the concentration at half of the fitted maximal effect; on the % scale 0 is the no-effect control and ±100 the full control effect; nearly all actives have a fitted effect of over 60% in size
#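 USP1/UAF1 complex (1 nM) preincubated 15 min at room temperature with compound, then Ub-Rho substrate (150 nM final) added. Kinetic fluorescence at 480/540 nm over 6 reads at 60 s intervals; 50 mM HEPES pH 7.8, 0.5 mM EDTA, 0.1 mg/ml BSA, 1 mM TCEP, 0.01% Tween-20.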
# TRPV1 ag: HTS Assay for Compounds that Act as Agonists of the Vanilloid Receptor 1. AID 540275, 2011. 0.19% of 320,000 active. TRPV1-expressing cells, Fluo-8 calcium influx, agonist mode. activation, % at 8.33 µM; in the data active means activation above about 80%; inconclusive means between about 30% and that limit; further: 0% is about no effect
#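 TRPV1-expressing cells were cultured overnight at 35.5C and loaded with Fluo-8 calcium dye for 40 to 90 min at room temperature. After a 10 s baseline, compound was added and calcium influx was read kinetically for 3 min (ex 480/em 520 nm).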
# TRPV1 PAM: HTS Assay for Compounds that Act as Potentiators of the Vanilloid Receptor 1; Transient receptor potential cation channel subfamily V member 1 (Homo sapiens), Q8NER1; TRPV1-expressing cells, Fluo-8 calcium influx, capsaicin EC20 potentiation; potentiation, % at 8.33 µM; 0.02% of 320,000 active; AID 540277, 2011; in the data active means potentiation above about 80%; inconclusive means between about 30% and that limit; further: 0% is about no effect
#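 Fluo-8 calcium influx in TRPV1-expressing cells, kinetic read (ex 480/em 520 nm). Compound added and read 3 min for agonist activity, followed by capsaicin at EC20 final and 2 min further read for enhancement.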
# The depositor's hits bear a star; ? = inconclusive; . = not tested or not shown.
SMILES,TRPML1 agonist,TRPML1 blocker,USP1 inh,TRPV1 ag,TRPV1 PAM
O=C(O)c1cc(-c2ccc(/C=C3/SC(=S)N(Cc4ccccc4)C3=O)o2)ccc1Cl,2,11,25µM*,18,-23
CCN(CC)c1cc(Cl)c2nonc2c1N,3,4,-2%,-1,-2
c1coc(-c2nc3ccccn3c2Nc2ccc3c(c2)OCCO3)c1,0,25,-6%,.,.
O=C(O)c1cccc(N2C(=O)CSC2c2c(F)cccc2Cl)c1 (stereo not given),0,39,-11%,0,22
COc1ccc(C(=O)NCCC2=CCCCC2)cc1[N+](=O)[O-],0,4,-14%,88*,-26
CCOC(=O)c1ccc(NC(=O)N2CCN(c3cccc(OC)c3)CC2)cc1,0,-5,-19%,99*,-20
CC1=CC(=O)C(C(C)C)=C/C1=N/OS(=O)(=O)c1ccccc1,50*,-5,-1%,6,9
CCCOc1ccc(Cc2nn3c(=O)/c(=C/c4ccco4)sc3nc2=O)cc1,50*,0,-3%,-1,-33
CC(OC(=O)C1CCN(S(=O)(=O)c2ccc(C(C)(C)C)cc2)CC1)C(=O)N1CCOCC1 (stereo not given),-1,-11,-12%,1,1
O=C1C(=C(I)I)c2ccccc2-c2ccccc21,0,-4,28µM*,.,.
Cc1nc(N2CCc3ccccc3C2)[nH]c(=O)c1Cc1ccccc1,0,5,-18%,-4,-2
O=c1cc(-c2cccs2)oc2ccc(Cl)cc12,0,1,-9%,23,-19
CC1CCN(C2=C(NS(=O)(=O)c3ccc(Br)cc3)C(=O)c3ccccc3C2=O)CC1,0,-11,-26%,-3,-3
O=S(=O)(NCc1ccccc1)c1ccc(Cl)cc1,3,53,-20%,4,-3
Cc1ccc(C)c(N2CCN(C(c3ccccc3)c3nnnn3C(C)(C)C)CC2)c1 (stereo not given),86*,.,.,.,.
O=C(Nc1ccncc1)c1ccc(Br)cc1,-1,-17,-10%,113*,-28
CCOc1ccccc1-n1c(=S)sc2c(=O)n(-c3ccc(C)cc3)c(=S)[nH]c21,66*,?,-12%,3,7
Cc1ccc(C2CCN(C(=O)Nc3ccc(F)cc3)C2)cc1 (stereo not given),-1,14,-10%,83*,1
N#C/C(=C/c1cn(Cc2ccccc2Cl)c2ccccc12)C(=O)Nc1cccc(Cl)c1,0,-19,-11%,.,.
CCn1nnnc1SCC(=O)c1ccc(C)cc1,0,-15,-22%,-1,-6
Cc1ccccc1NC1=C/C(=N\S(=O)(=O)c2ccc(C(=O)O)cc2)c2ccccc2C1=O,0,-8,1.3µM*,2,-16
Cc1c(C(=O)Nc2cccc(Oc3ccccc3)c2)sc(=O)n1Cc1ccc(F)cc1,0,.,.,.,.
O=c1[nH]c(N2CCOCC2)cc2ccccc12,-1,36,10µM*,.,.
COc1ccc(C(=O)/C=C/c2ccc(N(C)C)cc2)c(OC)c1,128*,-20,22µM*,?,-4
O=c1[nH][nH]c2c(N=Cc3ccccc3O)ccc(F)c12,0,-10,28µM*,0,26
SMILES,TRPML1 agonist,TRPML1 blocker,USP1 inh,TRPV1 ag,TRPV1 PAM
O=[N+]([O-])c1ccc(C2=NN(c3ccccc3)C(c3ccco3)C2)cc1 (stereo not given),55*,4,2%,.,.
COc1ccc(C(=O)NC2CCCc3ccccc32)cc1OC1CCN(C(C)=O)CC1 (stereo not given),0,-54*,-16%,1,-16
Cn1cccc1/C=N\NC(=O)C1COc2ccc(C(C)(C)C)cc2O1 (stereo not given),1,-13,?,?,1
O=C(c1cc(-c2ccc(Cl)cc2)on1)N1CCOCC1,1,2,-2%,.,.
O=C(O)c1ccc(-c2ccc(/C=c3/sc4nc5ccccc5n4c3=O)o2)cc1Cl,10,15,28µM*,19,3
O=C(NCCC1=CCCCC1)c1ccc(Cl)c(S(=O)(=O)N2CCCCC2)c1,0,-14,-8%,?,-1
COC(=O)C(c1ccccc1)C(C(=O)OC)c1ccccc1 (stereo not given),0,-6,-1%,-1,-2
CC(=O)Nc1cc(NC(C)=O)cc(C(=O)OCC(=O)c2ccc3c(c2)NC(=O)CO3)c1,0,-6,-13%,0,-19
Cc1ccc(Oc2cc([N+](=O)[O-])cc3c2C(=O)Nc2ccccc2O3)cc1,1,-1,0%,5,0
O=C1c2ccccc2NC(c2cn[nH]c2-c2ccccc2)N1O (stereo not given),2,-58*,-24%,1,19
Fc1cccc(F)c1-n1c(CN2CCCC2)csc1=S,0,0,2%,1,23
O=C(O)c1cccc2c1C(=O)c1ccccc1-2,0,-2,-19%,0,-17
CC1OC(Nc2ccc(N=Nc3ccccc3)cc2)C(O)C(O)C1O (stereo not given),0,-2,-11%,2,-3
COc1ccc(CN(C)C[C@H]2OCCCC[C@@H](C)Oc3ccc(NS(C)(=O)=O)cc3C(=O)N([C@H](C)CO)C[C@@H]2C)cc1,-1,3,-23%,.,.
CC(=O)N1CCn2c3c(c(=O)c4cc(C)ccc42)CCC31 (stereo not given),0,36,32µM*,0,4
Cn1cc(/C=C/c2cc[n+](C)cc2)c2cc(F)ccc21,12,14,28µM*,-7,21
O=C(Nc1ccccc1)c1cc(-c2ccccc2Cl)no1,1,73,-20%,85*,-6
Oc1ccc(N=Cc2ccc(-c3cccs3)s2)cc1,1,2,13µM*,2,0
Cc1cccc2c1N(C(=O)CN1C(=O)c3ccccc3C1=O)C(C)(C)c1ssc(=S)c1-2,1,-16,-27%,-6,-11
Cc1ccccc1-n1c(=O)cc(N2CCc3ccccc32)[nH]c1=O,-1,17,-16%,-2,?
O=C(O)C1Nc2c(cccc2C(F)(F)F)C2C=CCC12 (stereo not given),.,.,.,-3,8
